This passage reports activation results from PubChem BioAssay AID1920062 (Sanford-Burnham Center for Chemical Genomics, 2024).

Each structure is given as a SMILES string. Screen size: about 370,000 compounds; about 400 (0.11%) were called active. Shown is part of a subset that was picked to be rich in actives. Values without a mark were called inactive.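 How the source made its calls: active means activation at 10 µM reaching about 35% in either raw or pattern-adjusted values (limit read from the data); inactive means the rest.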

The experiment deals with Atrial natriuretic peptide receptor 2 (Homo sapiens) (UniProt P20594). Put plainly: GC-B stimulated cGMP production enhancers – HEK293 GC-B cells, cGMP TR-FRET, EC30 CNP, primary screen (AID 1920062). The settings on record: at 10 µM, hits give high values, 0% at EC30 CNP, 100% saturating CNP. Background: In TR-FRET formats the signal depends on donor and acceptor labels being close together.
Sequence of Atrial natriuretic peptide receptor 2 (Homo sapiens) (P20594 whole entry, looked up): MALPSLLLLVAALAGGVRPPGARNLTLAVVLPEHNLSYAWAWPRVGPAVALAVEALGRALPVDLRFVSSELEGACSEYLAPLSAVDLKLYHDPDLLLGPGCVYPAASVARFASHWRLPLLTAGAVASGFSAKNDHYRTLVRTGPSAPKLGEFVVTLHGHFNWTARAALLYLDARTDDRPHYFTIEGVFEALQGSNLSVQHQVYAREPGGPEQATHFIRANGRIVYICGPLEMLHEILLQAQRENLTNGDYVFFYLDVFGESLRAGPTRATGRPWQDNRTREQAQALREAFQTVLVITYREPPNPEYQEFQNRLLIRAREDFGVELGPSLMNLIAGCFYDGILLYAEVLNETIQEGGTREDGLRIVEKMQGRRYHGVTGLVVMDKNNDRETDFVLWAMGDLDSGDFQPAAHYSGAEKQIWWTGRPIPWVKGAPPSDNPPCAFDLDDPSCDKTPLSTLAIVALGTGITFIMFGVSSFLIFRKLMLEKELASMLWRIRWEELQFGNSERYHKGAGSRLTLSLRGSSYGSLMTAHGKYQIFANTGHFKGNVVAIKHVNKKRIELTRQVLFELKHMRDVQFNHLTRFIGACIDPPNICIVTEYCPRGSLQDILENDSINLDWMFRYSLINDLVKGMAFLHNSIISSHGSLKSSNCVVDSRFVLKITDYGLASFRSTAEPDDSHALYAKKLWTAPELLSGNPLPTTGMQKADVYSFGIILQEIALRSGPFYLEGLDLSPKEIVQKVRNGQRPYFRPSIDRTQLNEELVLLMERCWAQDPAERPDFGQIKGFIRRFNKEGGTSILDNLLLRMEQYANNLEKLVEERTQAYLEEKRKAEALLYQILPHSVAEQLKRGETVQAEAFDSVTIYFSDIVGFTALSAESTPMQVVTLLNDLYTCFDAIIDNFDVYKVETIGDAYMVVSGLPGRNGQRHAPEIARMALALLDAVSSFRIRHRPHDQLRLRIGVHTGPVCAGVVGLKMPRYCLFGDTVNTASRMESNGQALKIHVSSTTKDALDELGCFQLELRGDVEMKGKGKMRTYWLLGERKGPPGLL
For the molecule `O=C(Cn1nnc(-c2ccc3c(c2)OCO3)n1)NCc1ccco1`, the activation was -0.02%.

Regarding `CC(C)OC(=O)c1sc2nc3c(cc2c1N)C(=O)CCC3`, the activation is 16.4%.

In the case of `CC(=O)Nc1ccc(Nc2ncnc3c2nnn3Cc2ccccc2Cl)cc1`, the activation was -5.33%.

Consider `N#Cc1ccc(OCCN2C(=O)NC3(CCSC3)C2=O)cc1` (configuration not stated), for which the activation was 1.75%.

For `Cc1ccccc1C1=NC(C(F)(F)F)(C(F)(F)F)c2c(n(-c3ccc(F)cc3)c(=O)[nH]c2=O)N1`, the activation is -3.86%.

In the case of `COc1ccccc1C(=O)CSc1nnc(-c2ccccn2)n1-c1ccccc1`, the activation is -3.37%.

For the molecule `COC(=O)[C@@H]1C[C@@]2(O)[C@H](O)[C@H](O)[C@H](O)C[C@H]2N1Cc1ccc(C)s1`, the activation was 6.96%.

For `Cc1oc2nc(SCC(=O)Nc3ccc(S(N)(=O)=O)cc3)nc(NC(=O)c3ccccc3)c2c1C`, the activation was -7.74%.

For `CC(=O)C[C@H](O)CC(=O)[C@@H]1OC(=O)[C@@H](C)C/C=C\Cc2ccccc21`, the activation was 5.5%.

Regarding `CC(C)C(NC(=O)c1c(F)cccc1F)C(=O)NNC(=O)c1ccccc1` (configuration not stated), the activation was 3.58%.

With `Cc1ccccc1C(=O)OC1OC(=O)C(Cl)=C1Nc1ccccc1` (configuration not stated), the activation is 2.61%.

Take `COC(=O)Cc1c(-c2[nH]c3ccccc3c2CC(=O)OC)[nH]c2ccccc12`: the activation was 36.5% (active).

`CCCOc1ccc(CN(CCO)CCO)cc1C(=O)OC`: the activation was 3.92%.

Regarding `Cc1ccc(NC(=S)N2CCCC(c3ccccc3)=N2)cc1`, the activation was -5.08%.

Turning to `CC1(c2ccc(Cl)cc2Cl)NC(=O)N(CC(=O)Nc2cccnc2Cl)C1=O` (configuration not stated), the activation is 3.74%.

With `Nn1c(SCC(=O)Nc2ccc(S(N)(=O)=O)cc2)nnc1-c1n[nH]c2c1CCC2`, the activation is -3.98%.

On to `CC1(C)OC(=O)C2=C(C[C@@H](C3CC3)O[C@H]2CCc2cccc(Cl)c2)O1`, for which the activation was 3.35%.

Consider `CC(C)(C)c1ccc(C(=O)NCC(=O)OCN2C(=O)c3ccccc3C2=O)cc1`, for which the activation is -3.65%.

Regarding `CN(C)c1nc2n(c(=O)n1)CCO2`, the activation was 4.05%.

Turning to `COc1ccc(CNC(=O)COC(=O)CCS(=O)(=O)c2ccc(C)cc2)cc1OC`, the activation was -7.76%.

For `COc1cccc(CNCCc2c[nH]c3ccccc23)c1OCc1ccccc1F`, the activation is -11.1%.

With `CC(CCc1ccc(O)cc1)NCc1ccc(Cl)cc1Cl` (configuration not stated), the activation is -2.85%.

With `Cc1ccc(C(=O)COC(=O)CCCC(=O)NC2CCCCC2)cc1[N+](=O)[O-]`, the activation was -3.79%.

On to `CS(=O)(=O)Nc1ccccc1N=C(c1ccccc1)c1ccccc1`, for which the activation is 4.92%.

On to `C=CCn1c(=O)c(C(=O)NCc2ccc3c(c2)OCO3)c(O)c2ccccc21`, for which the activation is 5.25%.

As to `CC(=O)N1C(C)c2ccccc2C(C)(C)CC12CCCCC2` (configuration not stated), the activation is 1.32%.

Regarding `Cc1nc(CNc2ncnc3ccc(-c4ccc5c(c4)OCO5)cc23)cs1`, the activation was 3.38%.

As to `C[C@@H]1CN([C@@H](C)CO)C(=O)CCCn2nncc2CO[C@H]1CN(C)Cc1ccc(C(F)(F)F)cc1`, the activation was -5.26%.

With `CC1=NN(C(=O)Cc2ccc(C)cc2)C(O)(c2cccnc2)C1` (configuration not stated), the activation is -0.71%.

With `CCOC(=O)c1ccccc1NC(=O)COC(=O)C(Cc1c[nH]c2ccccc12)NC(C)=O` (configuration not stated), the activation is -17.1%.

For the molecule `O=C(Nc1ccc(Br)cc1)c1cccc(NC(=O)C2C3CC4OC(=O)C2C4C3)c1` (configuration not stated), the activation was -4.37%.

Consider `O=C(NC(=S)Nc1cccc(-c2ccc(CO)o2)c1)c1cccs1`, for which the activation is 3.14%.

`COC(=O)c1ccc2nc(-c3ccc(C)cc3)c(Cc3ccc(OC)cc3C)n2c1`: the activation was 17.2%.

For the molecule `N#Cc1ccc(C(=O)Nc2nc(-c3cccs3)c(C(=O)C(F)(F)F)s2)cc1`, the activation is -0.02%.

In the case of `CCCc1c(C)nc2scc(-c3ccc(Cl)cc3)n2c1=O`, the activation is 3.02%.

Take `CCC/C(C)=N\Nc1nc2c(c(=O)n(C)c(=O)n2C)n1C`: the activation is -1.79%.

`C=CCN(CC=C)C(=O)COC(=O)c1n[nH]c2ccccc12`: the activation is -3.45%.

For the molecule `CC(=O)Nc1ccc(S(=O)(=O)NC2(C(F)(F)F)C(=O)Nc3c2c(=O)[nH]c(=O)n3Cc2ccccc2)cc1` (configuration not stated), the activation was -0.18%.

Take `O=C(COc1cccnc1[N+](=O)[O-])Nc1ccc(Cl)cc1F`: the activation is -6.77%.

Take `CC(=O)c1cccc(NC(=O)CN2C(=O)c3cccnc3Oc3ccc(Cl)cc32)c1`: the activation is -2.67%.

Take `Cc1nc(C(F)(F)F)ccc1C(=O)N1CCC1(C)C(=O)NS(=O)(=O)c1ccc(F)cc1F` (configuration not stated): the activation was 1.28%.

As to `C=CCC1(CC=C)CCCN1C(=O)c1cc(COc2ccc(-n3cncn3)cc2)on1`, the activation was -1.1%.

As to `COc1cc(C2C(N3C(=O)c4ccccc4C3=O)C(=O)N2c2ccc(C)c(C)c2)cc(OC)c1OC` (configuration not stated), the activation is 3.45%.

As for `O=S1(=O)c2c(cccc2N2CCCCC2)O[C@H](COCc2ccccc2)CN1C1CC1`, the activation is 2.03%.

As for `Cc1ccc(NS(=O)(=O)c2ccc(C(=O)NCCCN3CCOCC3)cc2)cc1`, the activation was 1.4%.

`COc1ccc(OC)c(NC(=O)c2cnn(-c3ccccc3Cl)c2NC(=O)c2ccco2)c1`: the activation is -0.32%.

Regarding `CCCN=C1NC(=O)C(CC(=O)NCCc2ccc(OC)c(OC)c2)S1` (configuration not stated), the activation is -2.43%.

For the molecule `Cc1nnc(NC(=O)CSc2nc(C3CCCCC3)nc3ccccc23)s1`, the activation was 3.79%.

Consider `CC1(C)O[C@@H]2[C@H](O1)[C@@H](COS(=O)(=O)O)O[C@H]2n1ccc(=O)[nH]c1=O`, for which the activation is 1.28%.

For the molecule `CCN(CC(=O)NCc1cccs1)S(=O)(=O)c1ccc(NC(C)=O)cc1`, the activation was 5.26%.

In the case of `COc1cc(/C=C2/C(=O)ON=C2C)ccc1OCc1ccccc1F`, the activation is 37.2% (active).

For the molecule `CCCCN(C)CCNC(=O)C1CCCN(S(=O)(=O)c2cccc3nsnc23)C1` (configuration not stated), the activation is 4.51%.

Consider `C/C(Cl)=C\Cn1c(Nc2cccc(C)c2)nc2c1c(=O)n(C)c(=O)n2C`, for which the activation is 45.4% (active).

Turning to `Cc1cc(C)c(C#N)c(SCc2ccc3c(c2)OCO3)n1`, the activation is 6.77%.

As for `O=C(CCCCCN1C(=O)C2C3C=CC(C3)C2C1=O)Nc1ccccn1` (configuration not stated), the activation was 9.16%.

`O=Cc1c(Cl)cccc1Cl`: the activation was -13.9%.

For the molecule `CCn1c(=O)c([N+](=O)[O-])c(NCc2ccc3c(c2)OCO3)c2ccccc21`, the activation was 38.9% (active).

On to `CC(C)(C)c1ccc(CSc2nnc(-c3cccs3)o2)cc1`, for which the activation was 3.23%.

On to `CN1CCN(S(=O)(=O)c2ccc(NC(=O)C3CCCO3)cc2)CC1` (configuration not stated), for which the activation was 1.58%.

In the case of `COc1ccc(C2c3ccc(O)cc3Oc3ncn(CCCO)c(=N)c32)cc1OC` (configuration not stated), the activation was 2.6%.

For `CCOC(=O)Cc1c(C)nc2c(C#N)c(C)nn2c1C`, the activation is 6.49%.

Consider `CCOCCCNC(=O)Cc1cc(=O)[nH]c(=O)[nH]1`, for which the activation is -0.88%.

Consider `COC(=O)c1ccc([C@@H](O)[C@H](C)C(=O)CC(=O)OC(C)(C)C)cc1`, for which the activation was 5.42%.

In the case of `COc1ccc(OC)c(Cc2cnc3nc(N)nc(N)c3c2C)c1`, the activation was -1.38%.

On to `Cc1ccc(CSc2ccc(S(=O)(=O)N3CCCCC3)cn2)cc1`, for which the activation was -1.29%.

Take `CC(C)[C@H](NC(=O)c1ccc(F)cc1)C(=O)OCC(=O)NC(=O)c1cccn1C`: the activation was -6.93%.

With `Cc1ccc(S(=O)(=O)N2CCOCC2)cc1NC(=O)CSc1nnc(N)s1`, the activation is -3.12%.

Take `Nc1nnc(SCC(=O)NCC(=O)Nc2ccc(F)c(F)c2F)s1`: the activation was -0.75%.

As to `c1ccc(CSc2ncnc3c2sc2nc(N4CCOCC4)c4c(c23)CCCC4)cc1`, the activation was -0.49%.

With `O=C(NCCc1ccco1)c1nn(Cc2ccccc2)c(=O)c2ccccc12`, the activation was 49.5% (active).

For `O=S(=O)(Cc1nnnn1-c1ccccc1)c1ccccc1`, the activation was 3.43%.

For `CN(C(=O)CC(NC(=O)c1ccccc1)(c1ccccc1)c1ccccc1)c1ccccc1`, the activation is -19.3%.

On to `CC1CN/C(=C\C(=O)c2ccc(Br)cc2)C(=O)N1` (configuration not stated), for which the activation is -4.27%.

On to `Cc1cccc(C(=O)NC2CCN(CC(=O)Nc3cccc(Cl)c3)CC2)c1`, for which the activation is 1.44%.

With `Cc1ccc(CNC(=O)C(=O)c2cn(CC(=O)N3CCOCC3)c3ccccc23)cc1`, the activation is -3.39%.

In the case of `COc1ccc(C(CNC(=O)c2ccc(S(=O)(=O)Nc3ccccc3F)cc2)N(C)C)cc1` (configuration not stated), the activation was -0.81%.

With `CCN(CC)C(=O)Cn1cc(S(=O)(=O)CC(=O)NCc2ccc3c(c2)OCO3)c2ccccc21`, the activation was 2.01%.

Turning to `Cc1ccc(C(=O)N2CCCC(c3ccccc3)=N2)cc1`, the activation is 2.95%.

Regarding `Nc1nc(SC23CC4CC(CC(C4)C2)C3)ns1`, the activation was -0.97%.

With `COC(=O)c1ccc2nc(-c3ccc(Cl)cc3)c(Cc3cccc(F)c3)n2c1`, the activation was 41.9% (active).

In the case of `CC(=O)NC(Cc1ccc(F)cc1)C(=O)O` (configuration not stated), the activation was 7.58%.

Consider `COC(=O)c1ccc2nc(-c3ccc(F)cc3)c(Cc3ccc(C)cc3)n2c1`, for which the activation is 41.9% (active).

`C[C@H]1NS(=O)(=O)c2cc(Cl)ccc2O[C@@H]1c1ccccc1`: the activation was 1.13%.

Regarding `Cc1ccc(C)n1-c1ccncc1`, the activation is 1.81%.

For `CC(C)n1c(-c2ccncc2)n[nH]c1=S`, the activation was 5.74%.

As to `C/C(=N\N(C)C)c1ccc(OCCOc2ccc([N+](=O)[O-])cc2)cc1`, the activation was 4.4%.

For the molecule `O=C(Nc1nccs1)C1CCN(S(=O)(=O)c2ccc(Cl)c(C(F)(F)F)c2)CC1`, the activation is -2.77%.
